Screening results: PubChem, Broad Institute
Shh pathway inh: blocks Sonic Hedgehog signaling. Shh-LIGHT2 Gli-luciferase reporter, 30 h. inhibition, % (no concentration beside the values). actives 2.1% (n = 22,000). AID 2313;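 active means mean inhibition across valid replicates above about 65%, limit read from the data; inconclusive means mean under the limit, yet half or more replicates past it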;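 further: pathway switched on by Shh-conditioned medium diluted 1 in 25 in low serum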
MITF inh: blocks MITF activity. TRPM1 promoter luciferase, luminescence, 24 h. inhibition, % (no concentration beside the values). actives 0.28% (n = 37,000). AID 2240; in the data active means inhibition above about 85%; inconclusive means no clear call, values can overlap the other calls; inactive means below about 68%;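 further: human melanocyte line stably carrying TRPM1 promoter luciferase reporter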
NOMO-1 viab: STK33 inhibitor candidate reducing NOMO-1 cell viability; NOMO-1 AML viability, CellTiter-Glo luminescence, 72 h; inhibition, % (concentration not given with the values); actives 7.5% (n = 37,000); AID 2330; in the data active means inhibition above about 80%; inconclusive means no clear call, values can overlap the other calls
YB-1 expr inh: YB-1 expression inhibition | U2OS, qRT-PCR YB-1 vs CDIP delta delta Cp, 16 h; hits give high values; zero = DMSO, each unit about twofold | delta delta Cp (YB-1 minus CDIP) (test concentration not listed) | actives 0.37% (n = 30,000) | AID 434959;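 active means delta delta Cp rounded down to an integer at or above 3, about 3 SD of DMSO wells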;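 further: higher means less YB-1 transcript or more CDIP transcript relative to DMSO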
PD-1 reversal: activators reversing PD-1 mediated T-cell inhibition; primary human CD4 T cells, PD-L1 beads, CellTiter-Glo 96 h; activation, % (test concentration not listed); 29,000 tested, under 10 active; call rule not given here;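 further: 0% = median vehicle wells and 100% = positive control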
Active calls of the source: *; u = inconclusive; x = no result shown; ! = not active in a repeat. A selection: hits, their analogues and other compounds. The true share with any hit is near 7.4%.

SMILES | Shh pathway inh | MITF inh | NOMO-1 viab | YB-1 expr inh | PD-1 reversal
N#Cc1ccc(-c2ccc(OC(=O)CS(=O)c3ccc(C(F)(F)F)cc3[N+](=O)[O-])cc2)cc1 (centres undefined) | x | -8 | 129* | x | -11
Cc1cccc(NC(=O)c2ccccc2NC(=O)COc2cccc([N+](=O)[O-])c2)c1C | x | 0 | 105* | x | -8
CC(=O)OC1COC(OC2C(O)C(C)OC(OC3C(OC4CCC5(C)C(CCC6(C)C5CC=C5C7CC(C)(C)CCC7(C(=O)O)CCC56C)C4(C)CO)OCC(O)C3O)C2O)C(O)C1OC(C)=O (centres undefined) | 98* | 39 | 122* | -0.036 | -9
C[C@@H]1CCCCO[C@H](CN(C)S(=O)(=O)c2ccc(Cl)cc2)[C@@H](C)CN([C@H](C)CO)C(=O)c2cc(NC(=O)Nc3ccc(C(F)(F)F)cc3)ccc2O1 | 32 | 15 | 98* | -0.044 | -5
C[C@H]1CN([C@@H](C)CO)C(=O)Cc2cc(NS(=O)(=O)c3ccc(Cl)cc3)ccc2O[C@H]1CN(C)Cc1ccccc1 | 45 | 26 | 101* | 0.63 | 0
Cc1cc(C)cc(OCC(=O)Nc2cc(-c3nc4ccc(C)cc4o3)ccc2C)c1 | x | -30 | 105* | x | -6
C[C@@H]1CN([C@H](C)CO)C(=O)Cc2cc(NC(=O)Nc3ccc(C(F)(F)F)cc3)ccc2O[C@H]1CN(C)S(=O)(=O)c1ccc(F)cc1 | 12 | 25 | 6 | 0.25 | 1
COc1ccc(NC(=O)Nc2ccc3c(c2)C(=O)N([C@@H](C)CO)C[C@H](C)[C@H](CN(C)Cc2ccncc2)O3)cc1 | x | 5 | 103* | 0.2 | 1
C[C@H]1CN([C@@H](C)CO)C(=O)c2cccc(NC(=O)Nc3ccc(C(F)(F)F)cc3)c2O[C@H]1CN(C)Cc1ccncc1 | -15 | -5 | -4 | -0.037 | x
Cc1cc(C(=O)Nc2cccc3c2O[C@@H](CN(C)Cc2ccc(Oc4ccccc4)cc2)[C@@H](C)CN([C@@H](C)CO)C3=O)n(C)n1 | -9 | -13 | 34 | 0.6 | -1
COc1ccc(CN(C)C[C@H]2Oc3ccc(NC(=O)Nc4ccc(C(F)(F)F)cc4)cc3C(=O)N([C@H](C)CO)C[C@H]2C)cc1 | 19 | -12 | 129* | -0.24 | x
CC1=C(CO)C(=O)OC([C@@H](C)C2CC[C@H]3C4C[C@H]5O[C@]56[C@@H](O)C=CC(=O)[C@]6(C)C4CC[C@]23C)C1 (some centres undefined) | u | 90* | 120* | 0.67 | -13
CC1=C(C(=O)OCCc2ccccc2)C(c2ccc(N(C)C)cc2)NC(=S)N1 (centres undefined) | x | -11 | 11 | -0.079 | -5
C[C@@H]1CCCCO[C@@H](CN(C)Cc2ccc(Cl)c(Cl)c2)[C@@H](C)CN([C@H](C)CO)C(=O)c2cc(NC(=O)c3ccccc3)ccc2O1 | 11 | 31 | 122* | 0.32 | -6
O=C(N/N=C\c1ccc2ccccc2c1O)c1ccccc1O | x | x | x | 0.35 | x
Cc1ccc(S(=O)(=O)N(C)C[C@@H]2Oc3ccc(NC(=O)C4CC4)cc3CC(=O)N([C@@H](C)CO)C[C@@H]2C)cc1 | x | 13 | 84* | 0.14 | 0
COC(=O)C1=C(C)NC(C)=C(C(=O)OCCN(C)Cc2ccccc2)C1c1cccc([N+](=O)[O-])c1 (centres undefined) | 23 | 12 | 142*! | 0.1 | -10
Cc1ccc(S(=O)(=O)N(C)C[C@@H]2Oc3c(NC(=O)Nc4ccc(C(F)(F)F)cc4)cccc3C(=O)N([C@@H](C)CO)C[C@@H]2C)cc1 | 93* | -1 | 39 | 0.2 | -1
Cc1sc2nc3c4ccccc4c(NCC4CCCO4)nn3c(=O)c2c1C (centres undefined) | x | -5 | 87* | -0.31 | 0
C=C1C(=O)O[C@H]2[C@H]1[C@@H](OC(=O)C(C)(O)CCl)C(OC(C)=O)/C(C(=O)OC)=C\CC[C@@]1(C)O[C@H]21 (some centres undefined) | -16 | 53 | 109* | -0.17 | -12
Cc1noc(C)c1NC(=O)Nc1ccc2c(c1)CC(=O)N([C@H](C)CO)C[C@@H](C)[C@H](CN(C)S(=O)(=O)c1ccc(F)cc1)O2 | -24 | -7 | -3 | -0.19 | 2
C[C@H](CO)N1C[C@H](C)[C@H](CN(C)C(=O)Nc2ccc(C(F)(F)F)cc2)Oc2c(NC(=O)NC3CCCCC3)cccc2C1=O | 2 | 8 | 106* | -0.062 | -4
O=S(=O)(Cc1cccc(C(F)(F)F)c1)Cc1cccc(C(F)(F)F)c1 | 2 | -2 | 24 | 0.059 | -3
Cc1ccc(NC(=O)CCCn2cc([N+](=O)[O-])cn2)cc1Cl | x | 4 | 1 | x | -2
C[C@H](CO)N1C[C@H](C)[C@@H](CN(C)Cc2ccc(-c3ccccc3)cc2)Oc2ccc(NS(=O)(=O)c3ccc(F)cc3)cc2C1=O | 8 | 18 | 22 | -0.34 | -1
SMILES | Shh pathway inh | MITF inh | NOMO-1 viab | YB-1 expr inh | PD-1 reversal
COc1ccc(S(=O)(=O)Nc2ccc3c(c2)CC(=O)N([C@H](C)CO)C[C@@H](C)[C@@H](CN(C)Cc2ccc(Oc4ccccc4)cc2)O3)cc1 | 19 | 17 | 116* | -0.093 | -2
O=C(CS(=O)c1ccccc1[N+](=O)[O-])Oc1ccc(Cl)cc1Cl (centres undefined) | x | 22 | 69 | x | -4
C[C@H]1CN([C@@H](C)CO)C(=O)Cc2cc(NC(=O)Nc3ccc(F)cc3)ccc2O[C@@H]1CN(C)Cc1ccc(C(=O)Nc2ccccc2N)cc1 | x | -22 | 62 | 0.2 | -1
CC1C2CC(C(S(=O)(=O)N3CCOCC3)C2=O)C1(C)C (centres undefined) | -26 | 0 | 12 | -0.19 | 0
CN(C)S(=O)(=O)N(CC(=O)O)c1ccccc1 | x | -6 | 25 | x | x
C[C@H](CO)N1C[C@H](C)[C@H](CN(C)C(=O)Nc2ccc(C(F)(F)F)cc2)Oc2c(NS(=O)(=O)c3ccc(F)cc3)cccc2C1=O | 15 | 30 | 84* | 0.46 | -4
C=C1C(=O)O[C@@H]2/C=C(/CO)CC/C=C(/C)C[C@H](OC(=O)C(C)CO)[C@@H]12 (some centres undefined) | 11 | 6 | 118* | -0.18 | -2
Cc1ccc(S(=O)(=O)Nc2ccc3c(c2)C(=O)N([C@H](C)CO)C[C@H](C)[C@H](CN(C)Cc2ccc(C(=O)O)cc2)OCCCC[C@@H](C)O3)cc1 | x | -1 | 2 | 0.64 | 2
COC(=O)CNC(=O)c1cn(-c2ccccc2)nc1-c1ccc([N+](=O)[O-])cc1 | x | -4 | 3 | x | 1
COc1ccc(CN=C(N)N)cc1 | -24 | -4 | 39 | 0.2 | 0
N#CSCC(=O)C12CC3CC(CC(C3)C1)C2 | x | 47 | 113* | -0.69 | -7
CCOC(=O)c1ccc2nc(C(F)(F)F)nc(NCCc3ccc(OC)cc3)c2c1 | x | 31 | 38 | -0.32 | -1
